Sampled rows, rich in hits. Any-hit rate of the full collection: about 2.3%.
iPSC survival up: enhancers of single-cell hiPSC survival, primary screen, ATPlite luminescence; 100% = ROCK inhibitor wells, 0% = DMSO; survival enhancement, % at 20 µM; hit rate 0.044% among 360,000; AID 602274, 2012; in the data active = survival enhancement above about 18%;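 also: cells exposed to compounds for 16 hours before the ATP read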
KKLEB cytotox: cytotoxicity in KKLEB CF airway cells, primary screen, cytotoxicity control for CF NF-kB inhibitor project, cell-based, uHTS, fluorescence assay plates | KKLEB CF airway cells viability, ATPlite luminescence, overnight; hits give low values; cells stimulated with P. aeruginosa culture filtrate | activity change (cytotoxicity), % at 5 µM | hit rate 0.36% among 360,000;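 active = corrected activity change at or below -50% at 5 µM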
TWEAK Fn14 block: inhibitors of TWEAK-Fn14 signaling, primary screen, luciferase reporter cells, uHTS; hit rate 2% among 360,000; inhibition, % at 10 µM; TWEAK-stimulated Fn14 reporter cells, luciferase luminescence, 8 h; AID 1159606, 2016; in the data active = inhibition above about 50%
HIF-2a block: HIF-2a reporter inhibitors, primary screen, luminescence, 786-0 RCC cells. hit rate 0.72% among 360,000. inhibition, % at 18.8 µM. AID 624352, 2012. 786-0 RCC cells HIF-2a reporter, luciferase luminescence, overnight;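 active = inhibition of the luminescence signal of 40% or more relative to plate controls, in a single-dose primary screen at 18.75 µM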
LGR2 antag: inhibitors of bursicon-induced LGR2 CRE-luciferase signal, primary screen, cell-based, HEK293, CRE-luciferase reporter, bursicon stimulation; bursicon-stimulated, 4 h; inhibition, % at 9.99 µM; hit rate 0.35% among 380,000;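 active = drop in luminescence signal, shown as inhibition above about 50% in the replicate tests, limit read from the data, passing the limit was not always enough; inconclusive = probably only some replicates passing the limit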;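 also: agonist challenge used bursicon conditioned medium at about half maximal strength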
CF NFkB block: inhibitors of PAF-induced NF-kB signaling, primary screen, cell-based, GFP fluorescence, uHTS; AID 588850, 2011; hit rate 0.86% among 360,000; KKLEB NF-kB-GFP reporter, GFP fluorescence overnight; inhibition, % at 5 µM;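 active = at least 50% inhibition at 5 µM, scaled per plate between neutral and stimulator controls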;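 also: PAF is a Pseudomonas aeruginosa culture filtrate used as stimulus; plate controls were PAF-stimulated DMSO wells for no effect and unstimulated DMSO wells for full effect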
CF NFkB inh conf: inhibitors of PAF-induced NF-kB signaling, retest, confirmation, cell-based, GFP fluorescence, single concentration | inhibition, % at 5 µM | hit rate 64% among 1,300 | shares compounds with CF NFkB block | AID 602472, 2012 | KKLEB CF airway cells, overnight; in the data active = inhibition above about 40%;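 also: stimulus PAF is a Pseudomonas aeruginosa filtrate and not platelet activating factor; plate controls were DMSO wells with stimulus for no effect and unstimulated DMSO wells for full effect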
* marks the source's active call; other numbers are inactive results; ? = inconclusive; · = no result shown.

SMILES	iPSC survival up	KKLEB cytotox	TWEAK Fn14 block	HIF-2a block	LGR2 antag	CF NFkB block	others
CC1(Cc2cccc(F)c2)C(=O)Nc2ccc(-c3cccnc3)cc21 (stereo not drawn)	0	5	79*	15	19	72*	CF NFkB inh conf=66*
CC(=O)OCCN1c2ccccc2Sc2cnccc21	3	-3	39	24	11	65*	CF NFkB inh conf=67*
CCOC(=O)N1CCC(NC(=O)c2ccc3c(c2)N=C(C)c2c(C)ccc(C)c2S3)CC1	1	-18	4	24	7	57*	CF NFkB inh conf=58*
CCCNC(=O)C[C@H]1C[C@@H]2c3cc(N(C)C)ccc3O[C@@H]2[C@H](CO)O1	·	·	·	·	5	·
C[C@@]12CCC=C[C@H]1[C@H](c1ccc3ccccc3c1Br)N(Cc1ccccc1)C2=O	-3	-21	2	26	5	57*	CF NFkB inh conf=40*
O=C1NC2c3c(Cl)sc(Cl)c3C(=O)C2O1 (stereo not drawn)	0	-2	19	32	·	3
O=C(c1nnsc1S(=O)(=O)c1ccc(Cl)cc1)N1CCOCC1	-5	-33	91*	32	102*	90*	CF NFkB inh conf=96*
CCC(=O)OCC(=O)N=c1sccn1Cc1ccc(C)cc1	0	7	6	4	-3	3
O=C(C[C@@H]1CC[C@H](NC(=O)C2CC2)[C@@H](CO)O1)NC1CCC1	·	·	·	·	-16	·
O=C(Oc1ccc(F)cc1C(=O)/C=C/c1cccs1)c1cccc([N+](=O)[O-])c1	1	1	7	28	·	50*	CF NFkB inh conf=60*
COc1ccc(CN(CCC(c2ccc(F)cc2)C2CCOC(C)(C)C2)C(=O)c2ccco2)cc1 (stereo not drawn)	-1	-15	27	2	18	74*	CF NFkB inh conf=49*
Cc1noc(C)c1COC(=O)c1cc2c(C)nn(-c3ccc(F)cc3)c2s1	1	-31	0	21	·	51*	CF NFkB inh conf=8
Cn1cnnc1Sc1ccc(C(=O)OCC(=O)Nc2ccccc2)cc1[N+](=O)[O-]	-1	-3	18	6	-4	-1
CCCCN(CCCC)c1ncnc2nc[nH]c12	-1	-19	59*	34	-12	53*	CF NFkB inh conf=70*
CCC(=O)Nc1ccc2c(c1)OC[C@H](C)N(C(C)=O)C[C@@H](C)[C@H](OC)CN(C)C2=O	·	·	·	·	11	·
C/C=C/c1ccc2c(c1)O[C@H](CN(C)Cc1cccnc1)[C@@H](C)CN([C@H](C)CO)S2(=O)=O	·	·	·	·	8	·
COc1ccc(-n2nc(C(=O)NCC(=O)NCCCN3CCOCC3)c3ccccc3c2=O)cc1	0	12	-5	15	-7	61*	CF NFkB inh conf=15
COc1ccc(C2=Nn3c(nnc3-c3ccncc3)SC2)cc1	1	-33	46	11	·	72*	CF NFkB inh conf=76*
Cc1nc2sc(C(N)=O)c(N)c2c(C)c1CC(=O)c1ccccc1	1	-6	19	-44	16	59*	CF NFkB inh conf=75*
COc1ccc(/C=C2\CC/C(=C\c3ccc(OC)c(OC)c3)C2=O)cc1OC	-2	-41	56*	-121	-4	-17
COC(=O)c1ccc(C(=O)Nc2ccc3nc(-c4ccncc4)[nH]c3c2)cc1	0	9	35	3	-10	-16
Cc1cc(C)c(NN=c2c(=O)c3ccccc3c2=O)c(C)c1	-2	0	6	-284	-18	0
O=C(c1ccncc1)N1CC2(C1)[C@H](c1ccccc1)[C@H](CO)N2Cc1ccccn1	·	·	·	·	-4	·
C[C@@H]1CC=C[C@H]2[C@H]1C(=O)N(Cc1ccccc1)[C@H]2c1cccc([N+](=O)[O-])c1	1	-21	-2	13	·	56*	CF NFkB inh conf=16
COc1ccc(/C=C/C(=O)c2cc(F)ccc2OC(=O)c2ccccc2C)cc1OC	-3	-27	53*	25	32	54*	CF NFkB inh conf=45*
SMILES	iPSC survival up	KKLEB cytotox	TWEAK Fn14 block	HIF-2a block	LGR2 antag	CF NFkB block	others
C[C@@H]1CCCCO[C@@H](CN(C)C(=O)Nc2ccccc2)[C@H](C)CN([C@@H](C)CO)C(=O)c2cc(N(C)C)ccc2O1	·	·	·	·	12	·
CCC(=O)N1[C@H](CO)[C@H]2c3ccccc3N(C(=O)Nc3ccccc3Cl)C[C@H]21	·	·	·	·	4	·
COc1ccccc1NC(=O)c1cc2c(CO)cnc(C)c2oc1=Nc1ccc(OC)c(OC)c1	1	-49	-17	1	-13	86*	CF NFkB inh conf=85*
CN(C)CC(=O)N[C@H]1CC[C@H](CC(=O)NCc2ccccc2F)O[C@@H]1CO	·	·	·	·	-2	·
C/C(=N/NC(=O)c1cc(-c2cccc([N+](=O)[O-])c2)n[nH]1)c1cccc(O)c1	0	-12	-33	14	0	57*	CF NFkB inh conf=37
CS(=O)(=O)c1ncc(Cl)c(C(=O)Nc2ccc(N3CCOCC3)cc2)n1	-2	-28	-12	15	·	92*	CF NFkB inh conf=79*
CC(C)CC1NC(=S)N(Cc2ccccc2)C1=O (stereo not drawn)	-2	-17	-3	-11	12	58*	CF NFkB inh conf=10
Cc1noc(C)c1NC(=O)N[C@@H]1C=C[C@@H](CC(=O)NCc2ccc(Cl)c(Cl)c2)O[C@@H]1CO	·	·	·	·	-2	·
O=C(COC(=O)c1c2c(nc3ccccc13)CCN(Cc1ccccc1)C2)Nc1c(F)cccc1F	0	-5	13	7	20	75*	CF NFkB inh conf=76*
COc1ccc(C(=O)/C=C2\Sc3ccccc3N2C)cc1	-1	-2	42	-181	-22	-3
NC(=O)N/N=C/c1c(Sc2nnnn2-c2ccccc2)nc2ccccn2c1=O	4	-38	96*	3	?	71*	CF NFkB inh conf=72*
Cc1ccc(NC(=O)CSc2nccn(-c3ccc4c(c3)OCCO4)c2=O)cc1	0	-24	25	-25	-7	9
COc1ccc(-n2nc(C(=O)NCC(=O)Nc3cc(OC)c(OC)c(OC)c3)c3ccccc3c2=O)cc1OC	0	-26	1	6	-1	83*	CF NFkB inh conf=90*
O=c1oc2ccccc2cc1-c1cn2cccnc2n1	-1	8	21	-80	·	-43

Screening results (PubChem)
